Results reported in the supplement of paper PMC6555819.

Assays:
Experiment in all cases: PBM binding z-score (relative to random genomic background probes); higher = stronger binding; sequences stand for … in GC…GCGATTGACAGCGTAGAATGAAGG
[1] = tested on: RARb homodimer (NR concentration 270 nM)
Method in brief: (§1)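 Ligand-free nuclear receptor dimers were bound for 1 h to custom Agilent 4×180K protein-binding microarrays. Detection used antibodies against each partner (one per run). Binding z-scores rest on regression-normalized fluorescence, with random background probes as the reference.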

[2] = tested on: RARg:RXRa (NR concentration 270 nM, RXRa partner concentration 90 nM)
Method in brief: as §1

[3] = tested on: RARg homodimer (NR concentration 270 nM)
Method in brief: as §1

[4] = tested on: RXRa DBDmut IVT, anti-RXR (DBD mutation: RXRa K156A/R161A, NR concentration 90 nM)
Method in brief: as §1

[5] = tested on: RXRa homodimer (NR concentration 180 nM)
Method in brief: as §1

[6] = tested on: THRa:RXRa (NR concentration 90 nM, RXRa partner concentration 90 nM)
Method in brief: as §1

[7] = tested on: THRa homodimer (NR concentration 90 nM)
Method in brief: as §1

[8] = tested on: VDR homodimer (NR concentration 270 nM)
Method in brief: as §1

| Sequence | PBM binding z-score [1] | PBM binding z-score [2] | PBM binding z-score [3] | PBM binding z-score [4] | PBM binding z-score [5] | PBM binding z-score [6] | PBM binding z-score [7] | PBM binding z-score [8] |
| --- | --- | --- | --- | --- | --- | --- | --- | --- |
| CTACCAAGGTGAACAACGTCGTTGATTACTATTC | 0.607 | 0.832 | 0.962 | 0.685 | 0.887 | 1.79 | 0.72 | -0.472 |
| AAGACAGGGTCACTAGGCCAGAGTAGGTACGAAT | 3.02 | 4.97 | 4.66 | 2.26 | 5.58 | 3.1 | 0.755 | 1.87 |
| CGAACTAGGTCAGGGACAGTGAATCTCCGCACGC | 2.17 | 2.92 | 3.51 | 0.647 | 1.47 | 2.23 | 1.07 | -0.0543 |
| AGAATGAGGTTATACGTTGATCAGGGAAGAAAGT | 0.786 | 1.49 | 0.994 | 1.71 | 2.12 | 2.2 | 0.901 | 1.5 |
| CCTAGGTGGTCAGGAGGTCACACACCGGATATGA | 4.34 | 5.44 | 4.63 | 0.00245 | 5.16 | 3.45 | 2.2 | 2.85 |
| TAGCCTAGGTCAGAGCGGGCCAGTATACGCTATA | 1.85 | 2.55 | 3.13 | -0.459 | 1.18 | 2.85 | -0.121 | -0.402 |
| CGAACTAGGTCATTGACAGGATAGTGAATAGTAA | 2.38 | 3.62 | 3.86 | 2.34 | 2.55 | 2.57 | 0.521 | 0.957 |
| CCTAGCAGGCCAATCAGGGTCACTCAAGGCTTGA | 3.13 | 2.79 | 2.02 | 0.629 | 3.31 | 4.68 | 1.15 | 1.77 |
| ATCTGTAGGTTAAGGGTCATTCAGGTTGGTTCGC | 4.02 | 5.03 | 3.89 | 2.02 | 6.57 | 3.69 | 2.07 | 4.28 |
| TCATATAGGTAAAAGGTGACAGTCGGTGTGGTAA | 1.71 | 1.48 | 0.836 | 1.66 | 2.28 | 1.4 | 0.394 | 0.0898 |
| TGAATGAGGTTATAAGATCACGGAACGTTGCAAA | 0.253 | 2.04 | 1.23 | 0.931 | 2.7 | 2.08 | 0.188 | 0.468 |
| CCTACTGCGCCACGAAAGGTCATTGATTCAGTGA | 4.75 | 4.62 | 4 | 1.51 | 5.58 | 3.36 | 1.47 | 2.91 |
| CGAACTAGGTCATGGACAGTGAATCTCCGCACGC | 2.85 | 3.94 | 4.35 | 1.84 | 3.21 | 2.94 | 1.16 | 0.367 |
| CAGCCTAGGTCTGGGCCAGTATAGGAGGAACGTT | -0.496 | -0.501 | -0.44 | -1 | -0.703 | -0.77 | -1.16 | -0.974 |
| ATCTGTAGGTTACATCCGGGTCATTCAGGCTATG | 3 | 3.79 | 2.18 | 1.17 | 3.04 | 3.81 | 2.84 | 2.67 |
| ACAGACAGGAGATGAAGGTAACTCAGGCTATCAT | 0.465 | 0.0751 | 0.419 | -0.203 | -0.000835 | 1.03 | 0.773 | 0.239 |
| ATCGAAAGGTCGAAGGCGAGTATACCCACCCGAA | 2.23 | 3.79 | 3.68 | 0.777 | 3.64 | 1.75 | -0.359 | 0.879 |
| GTACCAAGGTGAATAGGACGTTGATGAGTAGGCG | 0.539 | 0.543 | 0.959 | -0.489 | 0.542 | 1.24 | 0.345 | 0.0653 |
| CGTCCAAGGTCAAAGGTCAGTGACGAGATGACGG | 5.47 | 8.79 | 8.22 | 3.93 | 10.5 | 4.85 | 2.69 | 3.54 |
| GCAATTAGTTGAAAGGGCAACCGAATGATTCTCG | 2 | 1.14 | 1.24 | 0.685 | 1.25 | 0.471 | -0.13 | 0.159 |
| CCTGCTAGGTCAATGGTCAGCTACAGCAGCTCGC | 2.95 | 3.82 | 4.13 | 1.74 | 2.49 | 2.19 | 1 | 0.15 |
| GCTTGTAGATCAAGGTTAAGCAAGACTAAGCTAA | 0.306 | 0.623 | 0.359 | -0.0459 | 0.912 | 1.67 | -0.236 | -0.472 |
| TCGAGTGGGTTACCAATGGGGCATTCAGCTTTCT | 0.278 | 0.678 | -0.504 | -0.00783 | 0.312 | -0.369 | -1.25 | -1.02 |
| TCTTGTACATCAGCAGGTTAAGAAAGCTGGCCAA | 0.266 | 0.217 | -0.00852 | 0.924 | 0.606 | 0.455 | -0.157 | 0.111 |
| CGAACTAGGTCAGAACTGGACAGTGAAGGATGAT | 1.62 | 2.49 | 3.05 | 0.459 | 1.3 | 1.13 | -0.298 | 0.221 |
| TCTCGGAGGACACTAAGGTCAGAGCTTTCCAGAG | 3.82 | 3.4 | 3.84 | 1.33 | 2.26 | 3.71 | 3.11 | 2.73 |
| AGAACGAGGGCACGCTGAGTTGAGAGCAGAGTAG | 1.24 | 2.01 | 2.05 | 1.81 | 1.57 | 1.95 | -0.054 | 1.29 |
| ATATGCAGGTTAAGGGTCATTCAGGTTGGTTCGC | 3.97 | 4.66 | 3.52 | 2.24 | 6.59 | 3.64 | 1.26 | 4.45 |
